Source: PubChem (National Center for Advancing Translational Sciences (NCATS))
TbPYK inhibitor: inhibitors of Trypanosoma brucei pyruvate kinase | Q57TT1 | TbPYK enzyme, Kinase-Glo Plus ATP luminescence, 45 min | Potency, µM (top dose mostly 76.8 µM), without a hit: at the top dose activity, negative = inhibition, hits mostly inhibitors | hit rate 0.12% among 410,000; also: potency is read from the fitted curve at half-maximal effect; % is scaled to controls: 0 for no effect and ±100 for the full control effect; nearly all actives have a fitted effect of over 50% in size
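Glycolytic pyruvate kinase of T. brucei was incubated with substrate, test compound and 130 uM ADP for 45 minutes at room temperature. Luminescent Kinase-Glo Plus signal was measured after 10 minutes.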
LmPK inh: blocks Leishmania mexicana pyruvate kinase activity; Q27686; purified LmPK, Kinase-Glo ATP luminescence, 1 h; Potency, µM (highest dose often 57.5 µM), without a hit: at the highest dose activity change, negative = inhibition, most hits filed as inhibitors; hit rate 0.37% among 290,000; AID 1721; also: potency is read from the fitted curve at half-maximal effect; % is scaled to controls: 0 for no effect and ±100 for the full control effect
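qHTS format; LmPK 0.1 nM; substrates PEP 0.5 mM and ADP 0.1 mM. One-hour room-temperature incubation, then coupled luciferase luminescence; 0.5 nM enzyme wells mark activation.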
Giardia FBPA inh: Giardia lamblia aldolase inhibition. A8B2U2. purified Giardia FBPA. Potency, µM (titrated, usually from 59.6 µM), without a hit: at the highest dose activity, negative = inhibition, hits mostly inhibitors. hit rate 0.71% among 290,000; also: potency is read from the fitted curve at half-maximal effect; % is scaled to controls: 0 for no effect and ±100 for the full control effect; nearly all actives have a fitted effect of over 55% in size
Target sequence (A8B2U2 whole entry, looked up): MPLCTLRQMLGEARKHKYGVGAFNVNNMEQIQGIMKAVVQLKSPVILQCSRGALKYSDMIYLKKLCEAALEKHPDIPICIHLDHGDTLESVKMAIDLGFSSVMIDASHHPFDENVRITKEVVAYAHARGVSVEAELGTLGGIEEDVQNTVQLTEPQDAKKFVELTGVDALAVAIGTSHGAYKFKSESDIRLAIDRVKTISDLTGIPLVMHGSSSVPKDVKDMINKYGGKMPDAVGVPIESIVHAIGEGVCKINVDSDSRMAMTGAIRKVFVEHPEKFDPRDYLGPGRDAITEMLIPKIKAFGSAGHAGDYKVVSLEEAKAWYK
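Giardia FBPA (40 nM reagent) was preincubated 10 min at RT with compound (up to 57.5 uM final), then substrate plus GAPDH/TPI/NAD/arsenate coupling system with diaphorase/resazurin was added; resorufin fluorescence (525/598 nm) was read after 20 min.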
Sm TGR block: inhibitors of Schistosoma mansoni thioredoxin glutathione reductase; Q962Y6; purified TGR, DTNB reduction, TNB absorbance 405 nm; Potency, µM (doses to about 114 µM), for the others: at the highest dose activity change, negative = inhibition, usual class: inhibitors; hit rate 3% among 360,000; also: potency is read from the fitted curve at half-maximal effect; % is scaled to controls: 0 for no effect and ±100 for the full control effect; nearly all actives have a fitted effect of over 60% in size
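Kinetic colorimetric format: TGR-catalysed, NADPH-driven DTNB reduction monitored via TNB absorbance. Enzyme dispensed at 20 nM; compound exposure 15 min at room temperature before reaction start.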
CHX counter: counter-screen for Shiga toxin inhibitors: cycloheximide protein synthesis inhibition. cell reporter, cycloheximide protein synthesis inhibition counterscreen. AID 2314. hit rate 12% among 300,000. max response, %; in the data active = max response mostly above about 13%, no sharp cut-off; inactive = mostly below about 14%; also: read at 38.3 µM for the half of the compounds with a filed dose; 0% is about no effect
Shiga toxin inh: inhibitors of Shiga toxin in Vero cells. AID 2315. inhibition, % at 38.7 µM. hit rate 9.2% among 290,000. Vero cells, Shiga toxin protein synthesis inhibition reporter; in the data active = inhibition mostly above about 28%, no sharp cut-off; inactive = mostly below about 43%; also: 0% is about no effect
* = called active by the depositor; ? = inconclusive; . = no result shown; + = active, no number; [ ] = dose if it differs, or a comment. The full list was thinned out, with hits kept by preference. Unless noted, calls follow the shape of the dose curve; as a rule, active = well fitted curve in the direction sought with a large enough effect; inconclusive = small, poorly fitted or top-dose-only effect, or another doubt; inactive = no such curve, though single readings can be large; an effect the other way counts as inactive or inconclusive.

SMILES	TbPYK inhibitor	LmPK inh	Giardia FBPA inh	Sm TGR block	CHX counter	Shiga toxin inh
O=C(Nc1cccc(C(F)(F)F)c1)c1csc([C@@H]2C[C@H](O)[C@@H](CO)O2)n1	3.4%	.	.	.	.	.
O=C(OCC(=O)C12CC3CC(CC(C3)C1)C2)c1cccnc1Cl	3.1%	1.1%	2.7%	5.2%	20.1*	29.3
O=C(/C=C/c1cc2ccccc2o1)c1ccccc1O	-1.9%	-2.5%	1.5%	8.3%	41.4*	78.5*
Nc1nc(Nc2ccccc2F)nc(NCc2ccco2)c1[N+](=O)[O-]	-0.2%	3.2%	-4.5%	-23.6%	39.0*	49.4*
COc1ccc(OCC2CCCN(Cc3nc(CC4CC4)no3)C2)cc1 (configuration not stated)	0.6%	-17.5%	0.4%	-1.1%	18.7*	24.1
COc1cccc(N2CCN(C(=O)c3cc(-c4ccccc4)nc4c3cnn4C(C)C)CC2)c1	5.8%	.	.	.	.	.
Clc1cc(Cl)cc(C2=NC(Cc3ccccc3)CO2)c1 (configuration not stated)	0.0%	.	.	.	.	.
Nc1ccc(C(=O)N/N=C/c2ccccc2)cc1	-5.1%	-3.5%	.	11.8%	40.9*	108.4*
CC1CCN(S(=O)(=O)c2ccc(N3CCCCS3(=O)=O)cc2)CC1	1.4%	.	.	-1.2%	.	.
O=C(CCc1ccccc1)Nc1ccc(NC(=O)c2ccco2)nc1	-0.8%	9.5%	2.3%	-11.6%[11.4 µM]	22.3*	28.1
C/C(CC(=O)Nc1ccc2c(c1)OCCO2)=N\NC(=O)c1cccc(O)c1	-4.9%	0.2%	-10.3%	-21.9%	32.8*	83.7*
O=C(NCc1cccc(Br)c1)c1cccn1-c1nnc(N2CCCCC2)s1	-19.5%	.	.	5.9%	.	.
S=C(NCc1ccncc1)Nc1ccc(Cl)c(Cl)c1	46.4%	2.7%	5.8%	?	-3.9	-10.0
C=CCn1c(C)nnc1SCC(=O)Nc1cc(S(=O)(=O)N2CCCC2)ccc1Cl	-0.6%	.	.	9.2%	.	.
S=C(Nc1ccc(N2CCOCC2)cc1)Nc1ccc2snnc2c1	-1.3%	5.8%	?	35.5µM*	22.3	13.9
C=CCn1cccc(C(=O)Nc2ccc(C)c(C)c2)c1=O	1.5%	-6.0%	9.0%	25.6%	44.9*	106.5*
CC(C)N1CCN(Cc2ccc(OCc3ccccc3)cc2)CC1CCO (configuration not stated)	-17.9%	11.5%	-2.6%	3.2%	12.3	-3.0
Cc1cc(C)cc(NC(=O)Cn2cc(C(=O)c3cccs3)c3ccccc32)c1	4.1%	.	.	5.5%	.	.
CC1CCCCC1NC(=O)c1cccc(S(=O)(=O)N2CCN(Cc3ccccc3)CC2)c1 (configuration not stated)	-4.5%	.	.	-7.0%	.	.
C=CCn1c(C)nc2c(sc3nc4c(cc32)COC(C)(C)C4)c1=O	-6.0%	-6.4%	-7.9%	-6.6%	43.5*	49.9*
C=CCN1C(=O)c2ccc(C(=O)N3CCN(S(=O)(=O)c4cccc([N+](=O)[O-])c4)CC3)cc2C1=O	0.6%	.	.	-11.7%	.	.
CC1CCCN(C(=O)c2nn(C)c3c2CSc2ccccc2-3)C1 (configuration not stated)	?	-2.4%	?	?	18.2*	31.5
COc1ccc(CNC(=O)c2ccc3ccccc3n2)cc1OC	-5.8%	4.7%	18.7%	-1.4%	1.8	27.0
CC(=O)c1cc(C#N)c(SCCC(C)C)nc1C	1.3%	-2.9%	1.2%	13.3%	4.1	10.8
Cn1c2ccccc2c(=O)c2ccc(C#Cc3ccc(N)cc3)cc21	2.7%	-5.1%	7.9%	?	25.6*	20.4
Cc1cccc(NC(=O)Cn2cc(S(=O)(=O)N3CCCC3)c(S(=O)(=O)N3CCCC3)c2)c1C	3.4%	.	.	-7.0%	.	.
Cc1cc2c(cc1NS(=O)(=O)c1ccc(F)cc1)n(C)c(=O)c(=O)n2C	-3.7%	.	.	5.2%	.	.
COc1ccccc1-c1sc2ccccc2c1-c1cnc(N2CCOCC2)nc1	-5.1%	.	.	.	.	.
CCn1c(SCC(=O)Nc2nccs2)nnc1-c1ccccc1	2.8%	-1.4%	-4.1%	2.4%	-3.0	14.2
CCc1ccc(NC(=O)c2cnccn2)cc1	-9.8%	-2.6%	-6.3%	-12.0%	38.2*	55.3*
